# Measured values published in PubChem BioAssay AID2417 (National Center for Advancing Translational Sciences (NCATS), 2010).
# About 4,300 (3.1%) of roughly 140,000 compounds were called active. Roughly 21% stayed inconclusive and do not appear here.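 The calls were made as follows: active = readout at or below -70, meaning at least 70% loss of cells showing the perinucleolar compartment, a nuclear body marking cancer cells; inconclusive = readout between -30 and a set limit; inactive = the rest.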 What follows is part of a selection rich in actives, with near analogues and random picks from the rest.
# Experiment: High Content Assay for Compounds that inhibit the Assembly of the Perinucleolar Compartment;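 also: plate controls were DMSO wells for no effect and camptothecin positive control wells for full effect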
# Conditions: PC3M PTB-GFP, PNC prevalence imaging, 16 h; at 10 µM; stronger effect = lower value
# Method in brief: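 PC3M cells stably expressing PTB-GFP, 750–1000 cells/well, treated 16 h at 37 °C with compound (23 nl of library stock), in duplicate. After paraformaldehyde fixation and Hoechst stain, imaged at 20x; PNC prevalence scored by image analysis.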
row,Compound,"activity change (PNC), negative = inhibition"
1,N=c1c2c(-c3ccccc3)c(-c3ccccc3)n(Cc3ccccc3)c2ncn1CCCO,-90.2% (active)
2,CC(C)(C)c1ccc(/C=C/C(=O)Nc2ncccn2)cc1,15.2% (inactive)
3,Cc1onc(-c2ccccc2)c1C(=O)NNC(=S)NC(=O)c1ccc(F)cc1,19.1% (inactive)
4,COc1ccccc1N1CCN(Cc2ccc(OC)c3ccccc23)CC1,-100% (active)
5,COc1ccc(-c2ccc(Nc3ccc(S(=O)(=O)N4CCCC4)cc3)nn2)cc1OC,7.04% (inactive)
6,CCOC(=O)C1=C(C)NC(=S)NC1c1cccs1 (stereo not given),-93.3% (active)
7,Cc1cc(C)c(C#N)c(SCC(=O)NN2CC(=O)N(c3ccccc3F)CC2=O)n1,43.3% (inactive)
8,Cc1cc(C(=O)COC(=O)c2cccs2)c(C)n1-c1c(C)n(C)n(-c2ccccc2)c1=O,-127% (active)
9,Cc1ccc(S(=O)(=O)N(C)C)cc1NC(=O)COC(=O)c1c(C)noc1C,-21.3% (inactive)
10,COc1ccccc1Nc1ncc(C(C)=O)c(C)n1,9.62% (inactive)
11,Cc1cccc(OP(=O)(Nc2c(C)n(C)n(-c3ccccc3)c2=O)Oc2cccc(C)c2)c1,-6.43% (inactive)
12,Cc1ccc(-c2cn3cc([N+](=O)[O-])ccc3n2)cc1,19.9% (inactive)
13,O=C(CCc1ccccc1)Nc1nn[nH]n1,50.3% (inactive)
14,CCc1ccccc1NC(=O)CN(C)C(=O)COc1ccc(C)nc1[N+](=O)[O-],-8.07% (inactive)
15,CC(C)(C)NC(=O)C(=O)NCc1ccncc1,-17.6% (inactive)
16,Cn1c2ccccc2c(=O)c2c(=O)n(Cc3ccco3)c(COc3ccccc3)nc21,-87% (active)
17,CC1CCCCN1S(=O)(=O)c1ccc(S(=O)(=O)N(CC(=O)Nc2ccccc2)Cc2cccs2)cc1 (stereo not given),-17.2% (inactive)
18,COc1ccc(C2CC(c3ccccc3)=NN2C(=O)c2ccc(Cl)c([N+](=O)[O-])c2)cc1 (stereo not given),27.8% (inactive)
19,CCOC(=O)CSc1nnc(NC(=O)c2cccc(S(=O)(=O)N3CCCCC3)c2)s1,19.2% (inactive)
20,CCCCOc1ccc(CSC(=N)N)cc1[N+](=O)[O-],-6.06% (inactive)

row,Compound,"activity change (PNC), negative = inhibition"
1,Cc1cc(=O)oc2cc(OCC3CC(c4ccccc4Cl)=NO3)ccc12 (stereo not given),-89.5% (active)
2,CCc1nnc(NC(=O)C2CC(=O)N(c3ccc4c(c3)OCCO4)C2)s1 (stereo not given),-107% (active)
3,O=C(Nc1ccccc1F)c1ccccc1-c1ccc(C(F)(F)F)cc1,16.7% (inactive)
4,COc1cc(NC(=O)COC(=O)CSc2ccc3ccccc3c2)c(C)cc1[N+](=O)[O-],0.296% (inactive)
5,CC1(C)C2CC=C(/C=N/NC(=O)c3ccc(Cl)cc3)C1C2 (stereo not given),14.2% (inactive)
6,Cc1nc(CNS(=O)(=O)c2cccnc2)cs1,14.3% (inactive)
7,Cc1cc(NC(=O)COC(=O)COc2ccc(Cl)cc2C)c([N+](=O)[O-])cc1C,-20.6% (inactive)
8,CCC(CC)NC(=O)/C=C/c1cccc([N+](=O)[O-])c1,-18.8% (inactive)
9,O=C(Nc1cc(C(F)(F)F)ccc1Cl)c1cc(C2CC2)on1,-19.5% (inactive)
10,O=C1CC(NNc2ccccc2)C(=O)N1c1cccc(Cl)c1 (stereo not given),44.7% (inactive)
11,COC(=O)C1=CN(C)C=C(C(=O)OC)C1c1ccc(Cl)cc1Cl,-80.4% (active)
12,COC(=O)c1ccc(CSc2ccccc2C)o1,-112% (active)
13,O=C(O)C1CC(=O)N(Cc2cccnc2)C1 (stereo not given),-9.97% (inactive)
14,COc1ccc(C/C(C)=N/NC(=O)c2cc(C)oc2C)cc1,15.4% (inactive)
15,CC(=O)N/C(=C/c1ccc(Cl)cc1)C(=O)NCCc1c[nH]c2ccccc12,19.3% (inactive)
16,CCCCOC(=O)Nc1nccs1,243% (inactive)
17,CC(=O)Nc1ccc(N2C(=O)C3C4CC(=O)C(c5ccccc54)C3C2=O)cc1 (stereo not given),13.1% (inactive)
18,COC(=O)Cc1ccc(OCC(=O)Nc2ccc(OC(F)(F)F)cc2)cc1,-17.1% (inactive)
19,Fc1ccc(N2N=C(c3cccs3)CC2c2ccco2)c(F)c1 (stereo not given),17.8% (inactive)
20,CCNS(=O)(=O)c1ccc(NC(=O)c2cncc(Br)c2)cc1,6.83% (inactive)

row,Compound,"activity change (PNC), negative = inhibition"
1,Cc1cc(C)nc(NC(=O)c2cccc([N+](=O)[O-])c2)c1,69% (inactive)
2,COC(=O)c1ccc(Cc2ccccc2)o1,13.6% (inactive)
3,N/C(=N\OS(=O)(=O)c1cccc([N+](=O)[O-])c1)c1ccncc1,-108% (active)
4,Cc1cc(=O)[nH]c(SCc2cc(Cl)ccc2OC(F)F)n1,4.54% (inactive)
5,Cc1nn(C)c(C(=O)NNC(=S)NC2CCCCC2)c1Cl,8.24% (inactive)
6,COc1ccc(NC(=O)c2ccc(OC)cc2)cc1,29.1% (inactive)
7,Cc1ccc2[nH]c(C(=O)O)c(NC(=O)c3ccccc3[N+](=O)[O-])c2c1,17.5% (inactive)
8,CCOC(=O)C1C(=O)NCC1c1ccccc1 (stereo not given),-16.9% (inactive)
9,Cc1ccc(NN=C2C(=O)OC(C)(C)OC2=O)c(C)c1,57.8% (inactive)
10,CCCCN(C)C(=O)C1CCN(Cc2ccccn2)CC1,-84.5% (active)
11,Cc1ccc(C)c(S(=O)(=O)n2cnc3ccccc32)c1,-9% (inactive)
12,O=C(c1cccs1)n1nc(NCc2ccccc2)nc1NCc1ccccc1,-4.14% (inactive)
13,CC(C)n1c(SCC(=O)Nc2ccccc2N2CCCCC2)nc2c1c(=O)n(C)c(=O)n2C,-24% (inactive)
14,CCn1c(NC(=O)c2nn(C)cc2Br)nc2ccccc21,-114% (active)
15,Cc1ccc(S(=O)(=O)/N=C(/Nc2ccccn2)c2ccc(Cl)cc2)cc1,-85% (active)
16,O=C(CC1NCCNC1=O)Nc1cc(Cl)cc(Cl)c1 (stereo not given),29.9% (inactive)
17,CCN(CC(=O)NCCc1ccccc1)S(=O)(=O)c1ccc(C)cc1,-0.956% (inactive)
18,CC1(C)Cc2cccc(OCC(=O)N3CCN(c4ccc([N+](=O)[O-])cc4)CC3)c2O1,7.92% (inactive)
19,Cc1cccc(OCCNC(=S)NC(=O)c2cccnc2)c1,17.2% (inactive)
20,COc1ccc(C2=NOC(COC(=O)c3ccc4ccccc4n3)C2)cc1 (stereo not given),-3.15% (inactive)
